# Test results from PubChem BioAssay (Tox21).
# Inconclusive results are not listed. Values without a mark were called inactive. Calls come from the whole dose curve; as a rule, active = well fitted cell-killing curve with a large enough effect in the repeat runs; inconclusive = weak or mixed curves; inactive = flat fitted curve, though single readings scatter.
# Assay: qHTS RealTime-Glo MT Cell Viability Assay in HepG2 cells - 16 hour (AID 1224885); note: nearly all actives have a fitted effect of over 50% in size
# Conditions: RealTime-Glo luminescence; series mostly up to 76.8 µM; activity change, negative = cytotoxic: at the top concentration
# Text: U.S. Tox21 Program National Center for Advancing Translational Sciences [NCATS] NIH Chemical Genomics Center [NCGC] U.S. Environmental Protection Agency [EPA] National Institutes of Environmental Health Sciences [NIEHS] National Toxicology Program [NTP] U.S. Food and Drug Administration [FDA] Tox21 Assay Overview: Measure of cell viability is critical in the cell-base assay. Analysis of cell viability is necessary for the characterization of cell responses to cytotoxic drugs and environmental stress. A RealTime-Glo MT Cell Viability Assay to monitor cell viability in real time of continues cell culture during 40 hours of compound treatment was used to screen Tox21 10K library compounds in HepG2 cells. The RealTime-Glo MT Cell Viability Assay is a nonlytic, homogeneous, bioluminescent method to measure cell viability in real time using a simple, plate-based method. The assay involves adding NanoLuc luciferase and a cell-permeant prosubstrate to cells in culture. Viable cells reduce the proprietary prosubstrate to generate a substrate for NanoLuc luciferase. This substrate diffuses from cells into the surrounding culture medium, where it is rapidly used by the NanoLuc Enzyme to produce a luminescent signal. The signal correlates with the number of viable cells, making the assay well suited for cytotoxicity studies.
# Tox21 Assay Protocol Summary: The mixture of HepG2 cell suspension and reagents were dispensed at 600cells/6 ul/well in 1536-well tissue culture treated black solid bottom plates using a Multidrop dispenser. After the assay plates were incubated at a 37 C/5% CO2 incubator for 5 hours, 23 nL of compounds dissolved in DMSO, positive and negative controls was transferred to the assay plate by a pintool work station. The plates were incubated at 37 C for 40 hours. The luminescence intensity were measured at 0h, 8h, 16h, 24h, 32h and 40h time points using ViewLux plate reader during compound treatment.
# % is set by controls: 0 for no effect and ±100 for the full control effect.
row,SMILES,"activity change, negative = cytotoxic"
1,C[N+]1(C)CCC(OC(=O)C(O)(c2ccccc2)C2CCCC2)C1 (stereo not given),5.08% [at 35.3 µM]
2,CN1Cc2cc(C(=O)N3CCC(C4CCNCC4)CC3)ccc2NC(CC(=O)O)C1=O (stereo not given),3.06% [at 35.3 µM]
3,Nc1ncn([C@H]2C[C@H](O)[C@@H](CO)O2)c(=O)n1,1.83% [at 35.3 µM]
4,Cc1[nH]c(C)c(Cl)c(=O)c1Cl,0.907% [at 15.8 µM]
5,ClCCOCCOCCCl,3.16%
6,S=C([S-])NCCNC(=S)[S-].[Mn+2],-6.87%
7,CCn1cc(C(=O)O)c(=O)c2cnc(N3CCNCC3)nc21,-0.177% [at 35.3 µM]
8,COS(=O)(=O)C(F)(F)F,-5.78%
9,CCO[Si](CCCCl)(OCC)OCC,1.01%
10,O=C(NCCO[N+](=O)[O-])c1cccnc1,7.19% [at 35.3 µM]
11,CC/C=C\CCOC(=O)CC,0.0958%
12,O=C(O)C(S)C(S)C(=O)O (stereo not given),6.2% [at 35.3 µM]
13,C=C(C)C(=O)OCC,0.0009%
14,CCCCCCCCCOS(=O)(=O)O,11%
15,O=CC1CC=CCC1 (stereo not given),0.475%
16,CC(=O)c1ccc2c(c1)N(CCCN(C)C)c1ccccc1S2,-14.7% [at 35.3 µM]
17,O=C(CS)Nc1ccccc1,-14.1% [at 35.3 µM]
18,Nc1ccc([N+](=O)[O-])c(C(F)(F)F)c1,5.9% [at 35.3 µM]
19,CCCOC(C(=O)OC1CCN(C)CC1)(c1ccccc1)c1ccccc1,-19.8% [at 35.3 µM]
20,CNC(=O)CN(CCN(CCN(CC(=O)[O-])CC(=O)NC)CC(=O)[O-])CC(=O)[O-].O.[Gd+3],4.06% [at 35.3 µM]

row,SMILES,"activity change, negative = cytotoxic"
1,Nc1ccccc1S(=O)(=O)c1ccccc1,-2.36%
2,CCOC(=O)C(F)(F)F,1.17%
3,CCCNCC(O)COc1ccccc1C(=O)CCc1ccccc1 (stereo not given),-18.8% [at 35.3 µM]
4,Brc1c2ccccc2cc2ccccc12,-1.19%
5,COc1cc(C(=O)OCCCN2CCCN(CCCOC(=O)c3cc(OC)c(OC)c(OC)c3)CC2)cc(OC)c1OC,-11.8% [at 35.3 µM]
6,COc1ccc(C(=O)N2CCN(CC(=O)N3CCOCC3)CC2)cc1,8.06% [at 35.3 µM]
7,COCC(C)OC(C)=O (stereo not given),1.11%
8,CCCCC(CC)COC(=O)CCCCCCCCC(=O)OCC(CC)CCCC (stereo not given),-0.332%
9,CCCCCCCN,-0.901%
10,O=S(=O)(Oc1ccc(Cl)cc1)c1ccccc1,-15.5%
11,CC(C)(CO)[N+](=O)[O-],0.723%
12,COc1ccc(C(=O)c2ccc(OC)cc2O)c(O)c1,-16.4%
13,CCCCCCCCCCCCCCOS(=O)(=O)O,0%
14,C[C@@H]1C[C@H]2[C@@H]3CCC4=CC(=O)C=C[C@]4(C)[C@@]3(F)[C@@H](O)C[C@]2(C)[C@@]1(O)C(=O)COC(=O)c1ccncc1,-4.72% [at 35.3 µM]
15,CCOC(=O)NCCOc1ccc(Oc2ccccc2)cc1,-20.2%
16,COCCCN1CCC(NC(=O)c2cc(Cl)c(N)c3c2OCC3)CC1,-0.0162% [at 35.3 µM]
17,CC1=CC=C(C(C)C)CC1,4.27%
18,CC[N+](C)(CC)CCOC(=O)C(O)(c1ccccc1)C1CCCCC1 (stereo not given),-2.4% [at 35.3 µM]
19,O=[N+]([O-])c1ccc(NCCO)c(OCCO)c1,-14.7%
20,O=C(O)c1ccc(-n2nc(-c3ccccc3O)nc2-c2ccccc2O)cc1,2.79% [at 35.3 µM]
